Experimental findings from PubChem BioAssay AID588352 (The Scripps Research Institute Molecular Screening Center, 2011) are described below.

Each structure is given as a SMILES string. Among all 360,000 compounds or so, about 620 (0.17%) were called active.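 Rule for the calls: active = inhibition above a per-campaign cutoff, the mean of all compounds plus 3 SD (cut at about 60% in these data); inactive = the rest.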 The full list was thinned out, with actives kept by preference.

The assay deals with Nuclear receptor coactivator 3 (Homo sapiens) (UniProt Q9Y6Q9). The assay is described as follows: SRC3 coactivator transcriptional activity inhibitors, primary screen, cell-based, luminescence (AID 588352).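 Note: 0% = DMSO-treated cells and 100% = gossypol-treated cells at 36 µM; higher means less SRC3-driven luciferase light from the GAL4 reporter.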 The settings on record: HEK293 GAL4-SRC3 luciferase reporter, at 3.6 µM, stronger effect = higher value. In general terms: Reporter assays use an easily measured gene product as a stand-in for the process of interest.
Sequence of Nuclear receptor coactivator 3 (Homo sapiens) (Q9Y6Q9 whole entry, looked up, the tested form may be a part): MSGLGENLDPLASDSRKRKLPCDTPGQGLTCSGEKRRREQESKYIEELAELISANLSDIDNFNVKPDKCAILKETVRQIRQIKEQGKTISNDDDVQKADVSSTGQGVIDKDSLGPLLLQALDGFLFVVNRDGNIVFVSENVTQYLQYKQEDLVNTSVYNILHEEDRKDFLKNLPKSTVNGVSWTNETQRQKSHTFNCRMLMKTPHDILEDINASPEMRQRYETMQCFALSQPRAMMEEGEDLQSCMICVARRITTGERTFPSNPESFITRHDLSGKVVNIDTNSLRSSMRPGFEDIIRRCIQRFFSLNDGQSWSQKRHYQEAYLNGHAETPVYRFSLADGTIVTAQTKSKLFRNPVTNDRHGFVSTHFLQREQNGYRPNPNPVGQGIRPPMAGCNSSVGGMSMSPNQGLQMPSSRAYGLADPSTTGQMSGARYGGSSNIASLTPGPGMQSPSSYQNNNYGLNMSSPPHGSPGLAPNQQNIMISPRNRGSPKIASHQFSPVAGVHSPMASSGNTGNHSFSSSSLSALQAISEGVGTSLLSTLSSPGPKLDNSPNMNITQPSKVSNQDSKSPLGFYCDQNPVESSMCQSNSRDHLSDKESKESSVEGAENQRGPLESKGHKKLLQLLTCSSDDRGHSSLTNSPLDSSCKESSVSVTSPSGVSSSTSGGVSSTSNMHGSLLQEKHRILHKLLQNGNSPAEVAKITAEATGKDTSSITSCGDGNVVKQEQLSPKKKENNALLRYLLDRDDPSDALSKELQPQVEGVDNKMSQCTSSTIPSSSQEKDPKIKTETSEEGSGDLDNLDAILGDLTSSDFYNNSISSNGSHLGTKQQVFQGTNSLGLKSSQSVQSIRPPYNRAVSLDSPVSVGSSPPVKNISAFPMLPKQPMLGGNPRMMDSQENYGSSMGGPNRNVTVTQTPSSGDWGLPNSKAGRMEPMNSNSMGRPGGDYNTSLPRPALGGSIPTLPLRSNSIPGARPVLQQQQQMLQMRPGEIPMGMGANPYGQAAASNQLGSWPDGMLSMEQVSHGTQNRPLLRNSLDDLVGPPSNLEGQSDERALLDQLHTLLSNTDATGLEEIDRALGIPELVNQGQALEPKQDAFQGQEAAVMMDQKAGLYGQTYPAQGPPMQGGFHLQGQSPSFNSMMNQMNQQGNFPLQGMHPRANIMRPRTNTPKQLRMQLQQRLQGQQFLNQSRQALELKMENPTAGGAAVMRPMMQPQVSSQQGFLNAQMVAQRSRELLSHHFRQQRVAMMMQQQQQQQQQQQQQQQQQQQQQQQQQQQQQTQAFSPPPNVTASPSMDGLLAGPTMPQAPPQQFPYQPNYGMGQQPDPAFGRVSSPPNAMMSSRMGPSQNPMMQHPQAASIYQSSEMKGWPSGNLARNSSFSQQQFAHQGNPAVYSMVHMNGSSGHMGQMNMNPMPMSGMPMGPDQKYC
Usually inhibition stands for the relative decrease from the control value, in per cent. For the compound `O=C(O)CCC(=O)Nc1ccc(OCC2CCCO2)cc1` (centres undefined), the inhibition was 4.7% (inactive). For the compound `O=c1[nH]n2c(=O)c3c([nH]c2c1N=Nc1ccccc1)CCC3`, the inhibition was -2.3% (inactive). As for `O=C(COc1ccc(S(=O)(=O)NCCc2ccccc2)cc1)N1CCCC1`, the inhibition was 15.7% (inactive). Consider `C[C@H](C(=O)CC(=O)OC(C)(C)C)[C@H](O)c1ccc(C(F)(F)F)cc1`, for which the inhibition was 4.25% (inactive). To `O=C(CN1CCN(c2ncccn2)CC1)Nc1ccccc1C(F)(F)F` belongs 17.7% (inactive); to `C/C=C(/C)C(=O)O[C@@H]1c2cc3c(c4c2[C@@]2(CO4)C(=O)C(OC)=C(OC)C=C2C[C@@H](C)[C@H]1C)OCO3`, -4.38% (inactive); to `COc1ccc(CNC(=O)CN2C(=O)c3ccccc3S2(=O)=O)cc1`, 0.21% (inactive). Take `O=C(O)CCCn1cc(NC(=O)COc2cccc(Cl)c2)cn1`: the inhibition is 19.3% (inactive).

As to `CN(Cc1cccs1)C(=O)CN1C(=O)c2ccccc2S1(=O)=O`, the inhibition was -22.1% (inactive). Take `CCOC(=O)c1c(C)n(C)c2ccc(OC)c(NC(=O)CN3CCC4(CC3)OCCO4)c12`: the inhibition is 6.95% (inactive).

On to `Cc1cccc(-[n+]2c(-c3cccc(Br)c3)[nH]c3nc4ccccc4nc32)c1`, for which the inhibition was 18.1% (inactive). Turning to `Cc1cccc(Cn2cnc3c(N)c(C)c(C)cc32)c1`, the inhibition was 8.42% (inactive). Consider `O=S(=O)(/C=C/c1ccccc1)N1CCNCC1`, for which the inhibition was 18.6% (inactive). With `CSCCC(=O)N1CCCC(CNC(=O)c2ccccc2Cl)C1` (centres undefined), the inhibition is 13.3% (inactive).

For the compound `Cc1cc(=O)oc2c(C(=O)c3ccccc3)c(OCC(N)=O)ccc12`, the inhibition was 14.2% (inactive).

In the case of `COc1ccc(F)cc1C(=O)C1CCCN(C(=O)CCc2ccccn2)C1` (centres undefined), the inhibition was 14.9% (inactive). Then `CC(C)(CSc1nncn1/N=C/c1ccco1)NS(=O)(=O)c1ccc(Cl)cc1`, with 0.37% (inactive). To `Cc1ccsc1C(=O)OCC(=O)NCCc1ccccc1` belongs -54.7% (inactive). For the compound `CC(C)OC(=O)c1cc(NC(=O)C2C3CCC(O3)C2C(=O)O)cc(C(=O)OC(C)C)c1` (centres undefined), the inhibition is 6.46% (inactive).

For `COc1ccc(OCCCCN2CCC(C)CC2)cc1`, the inhibition is -47.3% (inactive). In the case of `CC(Sc1nnc(Cc2ccc([N+](=O)[O-])cc2)o1)C(N)=O` (centres undefined), the inhibition was -2.53% (inactive). For the compound `Clc1cccc(Cl)c1Cn1nnc(-c2cccs2)n1`, the inhibition is -55.9% (inactive). Then `CSc1cc(C)n(-c2ccccc2C)c(=S)c1C(C)=O`, with -24.7% (inactive); and `COc1ccc(CCNC(=O)CCc2cn(C)c3ccccc23)c(OC)c1`, with -10.8% (inactive).
